Reference: PubChem BioAssay AID1159580 (chemical genetic matrix, 2015)
Hit rate of the full screen: of about 5,500 compounds, about 2,000 (36%) were called active. About 18% were inconclusive and are not listed. Rule as the data show it: active = normalized growth mostly below about 0.91 (no sharp cut-off); inconclusive = no clear call, values can overlap the other calls; inactive = mostly above about 0.92. Some of the results follow.

Test: chemical genetic growth profiling, strain panel (AID 1159580);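 also: tested at 20 µM; growth read once vehicle control cultures reached saturation at 30 °C; 1 = growth at the plate median or of vehicle wells; lower values mean less growth of the strain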
Conditions: S. cerevisiae deletion strains, growth OD

Measured: normalized growth

O=C(NCCSCc1ccco1)c1ccc(Cl)cc1
active: locus YHR030C, strain SLT2, hits give low values 0.587 | locus YLR039C, strain RIC1, hits give low values 1.31 [resistant] | locus YLR262C, strain YPT6, hits give low values 1.19 [resistant]
inactive: locus YAL013W, strain DEP1, hits give low values 0.976 | locus YBR229C, strain ROT2, hits give low values 0.991 | locus YDL101C, strain DUN1, hits give low values 0.976 | locus YDR150W, strain NUM1, hits give low values 0.815 | locus YEL061C, strain CIN8, hits give low values 0.994 | locus YGR078C, strain PAC10, hits give low values 0.989 | locus YHR087W, strain rtc3, hits give low values 1 | locus YJL187C, strain SWE1, hits give low values 1 | locus YJR043C, strain POL32, hits give low values 0.975 | locus YJR075W, strain HOC1, hits give low values 1.05 | locus YKL190W, strain CNB1, hits give low values 1 | locus YLR058C, strain SHM2 (second series), hits give low values 0.96 | locus YLR085C, strain ARP6, hits give low values 1 | locus YML094W, strain GIM5, hits give low values 0.989 | locus YMR219W, strain ESC1, hits give low values 0.98 | locus YMR263W, strain SAP30, hits give low values 0.981 | locus YNL128W, strain TEP1, hits give low values 0.983 | locus YNL153C, strain GIM3, hits give low values 0.984 | locus YNL298W, strain CLA4 (second series), hits give low values 0.968 | locus YNL322C, strain KRE1, hits give low values 0.988 | locus YNR030W, strain Alg12, hits give low values 0.982 | locus YPL055C, strain LGE1, hits give low values 0.962 | locus YPL241C, strain CIN2, hits give low values 0.975 | locus YPR135W, strain CTF4, hits give low values 1.02
